# Assay results published in PubChem BioAssay (NCATS).
# Where “and” joins values, the source holds several entries; their conditions need not be identical. Equal values may be shown once. Calls of active or inactive are those of the source. Entries that show only a call come without a potency. Unless noted, the call rests on the fitted dose curve; in most records, active means well fitted curve in the direction sought with a large enough effect; inconclusive means small, poorly fitted or top-dose-only effect, or another doubt; inactive means no such curve, though single readings can be large; an effect the other way counts as inactive or inconclusive.
# Legend:
# [1] = qHTS for Inhibitors of Cell Surface uPA Generation: Validation Assay (AID 493164);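 further: RAW 264.7 macrophage cells exposed to compound for 18 h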
# Method in brief: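 ATP-Lite luminescence read-out: ATP remains high when uPA activity-dependent LF translocation into the cytoplasm is blocked. RAW 264.7 cells, 18 h compound exposure at 37 C; 7-point titration, 2.45 nM to 38.3 uM final.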
# [2] = biological target: Galactokinase (Homo sapiens) (UniProt P51570); assay: qHTS Validation Assay for Inhibitors of Human Galactokinase (GALK) (AID 493189)
# Sequence of Galactokinase (Homo sapiens) (P51570 whole entry, looked up): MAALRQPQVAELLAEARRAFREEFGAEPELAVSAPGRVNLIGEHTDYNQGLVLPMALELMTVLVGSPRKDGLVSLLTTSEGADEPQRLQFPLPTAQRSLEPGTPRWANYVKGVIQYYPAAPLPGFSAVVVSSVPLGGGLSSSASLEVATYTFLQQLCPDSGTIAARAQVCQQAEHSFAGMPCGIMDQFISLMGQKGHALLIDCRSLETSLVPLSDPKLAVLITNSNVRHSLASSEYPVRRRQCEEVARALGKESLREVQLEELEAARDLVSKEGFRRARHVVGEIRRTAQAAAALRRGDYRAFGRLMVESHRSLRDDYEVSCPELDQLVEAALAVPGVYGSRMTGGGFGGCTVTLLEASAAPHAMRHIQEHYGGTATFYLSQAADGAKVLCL
# Method in brief: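 Luminescence from leftover ATP (Kinase-Glo Plus, 10 min) served as read-out after a 1 h room-temperature reaction of 5 nM GALK, 100 uM galactose and 35 uM ATP at pH8.0.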
# [3] = Validation screen for small molecules that induce DNA re-replication in SW480 colon adenocarcinoma cells (AID 504364)
# Method in brief: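 Image-based qHTS: compounds were incubated with SW480 cells for 48 hr, nuclei stained with Hoechst, and per-nucleus fluorescence intensity scanned to flag cells with excess DNA content.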
# [4] = biological target: Peptidyl-prolyl cis-trans isomerase NIMA-interacting 1 (Homo sapiens) (UniProt Q13526); assay: qHTS Validation Assay to Find Inhibitors of Pin1 (AID 504536; active means well fitted inhibition curve with a large enough effect in the polarisation, with a control signal flat, not every such curve was filed as active; inconclusive means small, poorly fitted or top-dose-only effect, or effect the other way; the % refers to the polarisation)
# Sequence of Peptidyl-prolyl cis-trans isomerase NIMA-interacting 1 (Homo sapiens) (Q13526 whole entry, looked up): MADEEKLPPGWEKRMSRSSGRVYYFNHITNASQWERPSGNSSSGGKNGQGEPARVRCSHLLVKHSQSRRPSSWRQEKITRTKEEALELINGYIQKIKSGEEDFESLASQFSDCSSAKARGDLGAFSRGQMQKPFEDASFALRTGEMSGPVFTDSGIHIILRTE
# Method in brief: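 Fluorescence polarization competition: compounds (titration) displace HiFluor-488-labeled Pin1-1b peptide from Pin1 (0.3 uM final) in pH 7.5 HEPES buffer with DTT, 10 min at room temperature; %Activity normalized to no-enzyme wells, curves fitted.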
# [5] = biological target: Phosphoglycerate kinase, glycosomal (Trypanosoma brucei brucei) (UniProt P07378); assay: qHTS Validation Assay to Find Inhibitors of Phosphoglycerate Kinase (AID 504547)
# Sequence of Phosphoglycerate kinase, glycosomal (Trypanosoma brucei brucei) (P07378 whole entry, looked up): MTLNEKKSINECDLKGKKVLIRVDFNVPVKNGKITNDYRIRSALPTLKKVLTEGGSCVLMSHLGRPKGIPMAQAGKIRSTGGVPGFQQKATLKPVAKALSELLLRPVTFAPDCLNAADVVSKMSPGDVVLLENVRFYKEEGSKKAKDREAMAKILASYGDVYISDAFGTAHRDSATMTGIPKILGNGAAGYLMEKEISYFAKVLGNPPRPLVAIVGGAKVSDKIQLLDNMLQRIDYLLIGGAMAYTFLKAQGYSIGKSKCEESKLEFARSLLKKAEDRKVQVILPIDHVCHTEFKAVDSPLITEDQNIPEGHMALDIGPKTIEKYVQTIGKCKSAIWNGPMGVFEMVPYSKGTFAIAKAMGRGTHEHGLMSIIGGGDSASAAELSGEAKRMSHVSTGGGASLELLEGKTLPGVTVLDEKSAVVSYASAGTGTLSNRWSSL
# Method in brief: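 Compounds are pinned into the substrate/PGK mixture, and GAPDH (100nM final) is added to start the reaction by producing 1,3-BPG. After 60 minutes at room temperature, Kinase-Glo Plus is added and luminescence is measured 10 minutes later.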
# [6] = biological target: phosphoglycerate mutase (Leishmania major) (UniProt Q4Q090); assay: qHTS Validation Assay to Find Inhibitors of Phosphoglycerate Mutase (AID 504548);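 further: end-point luminescence from Kinase-GloPlus after the PGAM reaction; series mostly up to about 58 µM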
# Method in brief: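 Inhibition of L. major PGAM was assessed by Kinase-GloPlus luminescence following a 45-minute room-temperature reaction with enzyme at 1.25nM final.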
# [7] = biological target: Ubiquitin carboxyl-terminal hydrolase 1 (Homo sapiens) (UniProt O94782); assay: Inhibitors of USP1/UAF1: Pilot qHTS (AID 504865);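 further: rhodamine fluorescence freed from ubiquitin-rhodamine substrate followed over time; top concentration of the series differs between compounds; nearly all actives have a fitted effect of over 35% in size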
# Sequence of Ubiquitin carboxyl-terminal hydrolase 1 (Homo sapiens) (O94782 whole entry, looked up): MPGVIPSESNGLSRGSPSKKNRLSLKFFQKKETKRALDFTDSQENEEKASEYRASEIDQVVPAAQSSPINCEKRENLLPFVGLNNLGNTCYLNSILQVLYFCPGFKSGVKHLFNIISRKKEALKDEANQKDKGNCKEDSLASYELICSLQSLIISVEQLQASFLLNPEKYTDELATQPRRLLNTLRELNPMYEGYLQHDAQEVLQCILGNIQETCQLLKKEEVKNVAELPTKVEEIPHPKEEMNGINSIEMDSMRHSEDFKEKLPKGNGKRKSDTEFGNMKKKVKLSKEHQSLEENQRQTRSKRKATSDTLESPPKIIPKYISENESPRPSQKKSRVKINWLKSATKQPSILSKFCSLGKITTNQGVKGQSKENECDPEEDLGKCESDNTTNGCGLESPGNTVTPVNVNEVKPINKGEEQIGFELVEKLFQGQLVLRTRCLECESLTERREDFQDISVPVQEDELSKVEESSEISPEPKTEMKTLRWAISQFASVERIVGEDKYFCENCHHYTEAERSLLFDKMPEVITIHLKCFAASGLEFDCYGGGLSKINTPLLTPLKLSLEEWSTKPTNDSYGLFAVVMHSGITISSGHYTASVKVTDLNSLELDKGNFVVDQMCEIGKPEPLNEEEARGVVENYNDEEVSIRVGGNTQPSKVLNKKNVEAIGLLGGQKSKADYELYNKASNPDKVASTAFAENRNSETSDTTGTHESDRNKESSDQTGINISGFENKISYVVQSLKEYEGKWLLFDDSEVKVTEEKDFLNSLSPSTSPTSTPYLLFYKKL
# Method in brief: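 1nM USP1/UAF1 + cpd, 15 min RT; start w/ Ub-Rho 150nM final; kinetic FL 480/540 nm, 6 reads q60 s. Buffer 50mM HEPES pH 7.8, 0.5mM EDTA, 1mM TCEP, 0.01% Tween-20, 0.1 mg/ml BSA.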
# [8] = qHTS for Inhibitors of ATXN expression: Validation of Cytotoxic Assay (AID 588349)
# Method in brief: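 Titrated compounds are added to cultured HEK293 cells, which are then held at 37 degrees C for 72 hr; loss of intracellular ATP, measured with CellTiter Glo, indicates toxicity.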
# [9] = qHTS for Inhibitors of ATXN expression: Validation (AID 588378); further: series mostly up to about 57 µM; nearly all actives have a fitted effect of over 75% in size
# Method in brief: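 Cells: HEK293-ATXN2-FFLuc, phenol-red free DMEM, 2 h attachment. Compound pin-transfer, 24 h, 37 degrees C, 5% CO2. CellTiter-Fluor 30 min, Ex405/Em525; Bright-Glo 5 min, luminescence 2 s exposure.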
# [10] = biological target: Estrogen receptor (Homo sapiens) (UniProt P03372); assay: qHTS assay for small molecule antagonists of estrogen receptor alpha signaling (AID 588513; active means well fitted curve in the direction sought with a large enough effect in the signal ratio, with a control signal flat, not every such curve was filed as active; inconclusive means small, poorly fitted or top-dose-only effect, or effect the other way, or a change in a side signal; inactive means no such curve, though single readings can be large or run the other way; the % refers to the signal ratio; further: potency means the concentration at half of the fitted maximal effect)
# Sequence of Estrogen receptor (Homo sapiens) (P03372 whole entry, looked up): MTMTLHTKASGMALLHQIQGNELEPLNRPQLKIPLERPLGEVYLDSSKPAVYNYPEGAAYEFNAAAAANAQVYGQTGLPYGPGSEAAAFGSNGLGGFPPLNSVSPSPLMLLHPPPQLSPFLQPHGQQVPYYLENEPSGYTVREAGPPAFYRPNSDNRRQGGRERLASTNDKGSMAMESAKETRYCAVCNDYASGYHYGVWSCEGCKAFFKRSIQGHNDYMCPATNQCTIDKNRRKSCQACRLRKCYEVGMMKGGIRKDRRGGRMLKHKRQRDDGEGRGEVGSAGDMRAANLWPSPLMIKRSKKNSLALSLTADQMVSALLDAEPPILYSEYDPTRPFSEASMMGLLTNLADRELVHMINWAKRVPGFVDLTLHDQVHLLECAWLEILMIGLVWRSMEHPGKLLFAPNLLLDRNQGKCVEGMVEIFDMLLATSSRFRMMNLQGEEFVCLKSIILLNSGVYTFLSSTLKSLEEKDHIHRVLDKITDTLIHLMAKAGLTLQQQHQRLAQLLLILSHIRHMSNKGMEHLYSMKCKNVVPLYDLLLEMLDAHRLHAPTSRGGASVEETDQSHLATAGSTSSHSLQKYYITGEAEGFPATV
# Method in brief: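 Beta-lactamase reporter, antagonist mode, HEK 293 GripTite cells; 0.5nM E2 stimulus, 18 h, 37 C; CCF4 dye 2 h RT; fluorescence. IC50 and efficacy from Hill fits, normalized to E2 and DMSO.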
# [11] = qHTS assay for small molecule antagonists of peroxisome proliferator-activated receptor delta signaling (AID 588535; active means well fitted inhibition curve with a large enough effect in the signal ratio, with a control signal flat, not every such curve was filed as active; inconclusive means small, poorly fitted or top-dose-only effect, or effect the other way, or a change in a side signal; inactive means no such curve, though single readings can be large or run the other way; the % refers to the signal ratio;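 on max response: cells co-treated with a PPAR-delta agonist as stimulator during compound exposure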); details: HEK293T PPARd-UAS-bla, beta-lactamase FRET ratio, 18 h; 460 nm channel
# Method in brief: (§1)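 Fluorescence from CCF4-loaded GeneBLAzer PPAR-delta-UAS-bla HEK293T cells (2 hrs RT loading) quantified reporter inhibition after an 18 hr, 37 C compound exposure across a titration.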
# [12] = biological target: Peroxisome proliferator-activated receptor delta (Homo sapiens) (UniProt Q03181); assay: as above
# Sequence of Peroxisome proliferator-activated receptor delta (Homo sapiens) (Q03181 whole entry, looked up): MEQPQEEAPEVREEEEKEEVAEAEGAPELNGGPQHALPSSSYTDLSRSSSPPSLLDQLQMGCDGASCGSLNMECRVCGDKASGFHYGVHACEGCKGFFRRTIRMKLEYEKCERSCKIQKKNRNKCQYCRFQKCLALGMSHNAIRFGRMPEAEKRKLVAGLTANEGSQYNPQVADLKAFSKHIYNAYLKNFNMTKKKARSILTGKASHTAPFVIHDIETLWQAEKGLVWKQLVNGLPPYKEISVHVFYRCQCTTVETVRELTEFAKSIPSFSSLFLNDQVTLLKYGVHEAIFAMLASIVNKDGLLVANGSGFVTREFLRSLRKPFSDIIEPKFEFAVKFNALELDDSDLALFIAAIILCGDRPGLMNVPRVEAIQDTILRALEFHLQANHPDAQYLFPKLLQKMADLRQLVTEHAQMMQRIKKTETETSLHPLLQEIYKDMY
# Method in brief: as §1
# [13] = biological target: DNA dC->dU-editing enzyme APOBEC-3G (Homo sapiens) (UniProt Q9HC16); assay: qHTS for inhibitors of Vif-A3G interactions: Validation (AID 588379)
# Sequence of DNA dC->dU-editing enzyme APOBEC-3G (Homo sapiens) (Q9HC16 whole entry, looked up): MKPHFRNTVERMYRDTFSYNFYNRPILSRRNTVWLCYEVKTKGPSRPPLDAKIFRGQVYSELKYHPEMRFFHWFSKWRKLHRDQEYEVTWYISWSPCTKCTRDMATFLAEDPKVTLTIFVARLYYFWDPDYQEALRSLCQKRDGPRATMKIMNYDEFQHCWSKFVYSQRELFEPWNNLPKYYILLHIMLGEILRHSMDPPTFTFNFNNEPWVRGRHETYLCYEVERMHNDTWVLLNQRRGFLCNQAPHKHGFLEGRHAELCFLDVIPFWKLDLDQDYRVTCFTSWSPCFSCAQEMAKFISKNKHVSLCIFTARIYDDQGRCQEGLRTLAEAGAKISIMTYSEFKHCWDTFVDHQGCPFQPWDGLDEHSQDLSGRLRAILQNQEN
# Method in brief: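 Yellow fluorescence (Ex 488, Em 500-530) of Vif-coexpressing HeLa A3G-eYFP cells, scanned by Acumen cytometer, reports blocked A3G degradation. Cells plated at 700/well overnight at 37 deg C before compound addition, then a further overnight compound incubation at 37 deg C.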
# [14] = biological target: Bile acid receptor (Homo sapiens) (UniProt Q96RI1); assay: qHTS assay for small molecule antagonists of farnesoid X receptor signaling (AID 588526; calls by dose curve)
# Sequence of Bile acid receptor (Homo sapiens) (Q96RI1 whole entry, looked up): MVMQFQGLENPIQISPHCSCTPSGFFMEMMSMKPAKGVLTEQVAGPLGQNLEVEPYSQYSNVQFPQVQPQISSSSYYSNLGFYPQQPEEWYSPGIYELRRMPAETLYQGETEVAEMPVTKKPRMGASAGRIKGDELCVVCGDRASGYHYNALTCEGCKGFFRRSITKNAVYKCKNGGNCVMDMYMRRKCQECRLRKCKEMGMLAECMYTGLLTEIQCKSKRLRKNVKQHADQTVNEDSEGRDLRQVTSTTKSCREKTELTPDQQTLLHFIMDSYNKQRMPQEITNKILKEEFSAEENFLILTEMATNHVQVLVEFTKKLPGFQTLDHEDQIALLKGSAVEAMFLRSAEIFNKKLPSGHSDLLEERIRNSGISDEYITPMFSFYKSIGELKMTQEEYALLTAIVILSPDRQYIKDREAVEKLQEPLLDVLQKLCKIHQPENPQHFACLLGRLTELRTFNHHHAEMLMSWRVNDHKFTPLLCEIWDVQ
# Method in brief: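 Antagonist mode: titrated compounds tested against chenodeoxycholic acid stimulation (normalized to 50 uM CDCA and DMSO) in GeneBLAzer HEK293T cells for 16 h. Beta-lactamase read by CCF4 fluorescence; IC50 from Hill fits.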
# [15] = biological target: Glucocorticoid receptor (Homo sapiens) (UniProt P04150); assay: qHTS assay for small molecule antagonists of glucocorticoid receptor signaling (AID 588533; active means well fitted inhibition curve with a large enough effect in the signal ratio, with a control signal flat, not every such curve was filed as active; inconclusive means small, poorly fitted or top-dose-only effect, or effect the other way, or a change in a side signal; the % refers to the signal ratio;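 further: cells stimulated with 2 nM dexamethasone as agonist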)
# Sequence of Glucocorticoid receptor (Homo sapiens) (P04150 whole entry, looked up): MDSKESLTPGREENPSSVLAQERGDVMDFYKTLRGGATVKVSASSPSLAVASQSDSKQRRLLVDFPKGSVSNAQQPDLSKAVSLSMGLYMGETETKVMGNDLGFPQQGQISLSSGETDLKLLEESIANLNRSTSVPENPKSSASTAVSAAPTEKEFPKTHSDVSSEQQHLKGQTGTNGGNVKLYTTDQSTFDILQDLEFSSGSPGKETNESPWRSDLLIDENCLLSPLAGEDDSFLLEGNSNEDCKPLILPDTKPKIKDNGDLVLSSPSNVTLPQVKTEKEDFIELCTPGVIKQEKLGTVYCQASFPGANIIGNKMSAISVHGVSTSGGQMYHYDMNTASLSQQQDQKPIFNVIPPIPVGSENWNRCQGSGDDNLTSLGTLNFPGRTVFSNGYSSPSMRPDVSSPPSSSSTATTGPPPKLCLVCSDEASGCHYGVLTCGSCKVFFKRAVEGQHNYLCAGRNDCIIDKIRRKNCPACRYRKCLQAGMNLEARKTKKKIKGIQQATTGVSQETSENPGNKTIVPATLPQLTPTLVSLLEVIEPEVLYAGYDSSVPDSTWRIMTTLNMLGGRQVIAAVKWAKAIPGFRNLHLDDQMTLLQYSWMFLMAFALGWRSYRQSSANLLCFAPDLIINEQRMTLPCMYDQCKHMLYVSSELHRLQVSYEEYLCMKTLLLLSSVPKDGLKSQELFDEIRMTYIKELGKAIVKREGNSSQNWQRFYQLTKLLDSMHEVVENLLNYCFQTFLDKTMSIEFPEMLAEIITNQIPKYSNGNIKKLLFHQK
# Method in brief: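 Antagonist-mode qHTS: compound titrations added to GRE-bla HeLa cells, then dexamethasone 2 nM final; 18 h, 37 C. CCF4 FRET fluorescence normalized to dexamethasone and DMSO; IC50 from Hill fit.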
# [16] = biological target: Peroxisome proliferator-activated receptor gamma (Homo sapiens) (UniProt P37231); assay: qHTS assay for small molecule agonists of peroxisome proliferator-activated receptor gamma signaling (AID 588536; active means well fitted curve in the direction sought with a large enough effect in the signal ratio, with a control signal flat, not every such curve was filed as active; inconclusive means small, poorly fitted or top-dose-only effect, or effect the other way, or a change in a side signal; inactive means no such curve, though single readings can be large or run the other way; the % refers to the signal ratio)
# Sequence of Peroxisome proliferator-activated receptor gamma (Homo sapiens) (P37231 whole entry, looked up): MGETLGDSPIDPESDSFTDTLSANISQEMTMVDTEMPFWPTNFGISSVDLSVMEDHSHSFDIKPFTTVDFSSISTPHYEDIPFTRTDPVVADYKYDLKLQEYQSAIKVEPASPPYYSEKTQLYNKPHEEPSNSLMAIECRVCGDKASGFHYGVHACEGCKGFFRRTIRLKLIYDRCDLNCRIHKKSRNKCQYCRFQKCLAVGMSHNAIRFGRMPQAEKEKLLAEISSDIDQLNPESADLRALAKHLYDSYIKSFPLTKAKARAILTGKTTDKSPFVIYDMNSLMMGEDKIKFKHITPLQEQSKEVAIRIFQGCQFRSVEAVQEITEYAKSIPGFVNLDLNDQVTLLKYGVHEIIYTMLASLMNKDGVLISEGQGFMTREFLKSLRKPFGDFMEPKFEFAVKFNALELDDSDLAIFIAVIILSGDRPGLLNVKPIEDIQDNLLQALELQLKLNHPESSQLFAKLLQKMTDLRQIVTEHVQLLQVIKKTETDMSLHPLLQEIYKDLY
# Method in brief: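 Using GeneBLAzer HEK293 cells, response was quantified by CCF4 fluorescence and normalized between basal DMSO (0%) and rosiglitazone 2 uM (100%); curves yielded half-maximal stimulation concentration and efficacy.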
# [17] = biological target: Peroxisome proliferator-activated receptor gamma (Homo sapiens) (UniProt P37231); assay: qHTS assay for small molecule antagonists of peroxisome proliferator-activated receptor gamma signaling (AID 588537; active means well fitted inhibition curve with a large enough effect in the signal ratio, with a control signal flat, not every such curve was filed as active; inconclusive means small, poorly fitted or top-dose-only effect, or effect the other way, or a change in a side signal; the % refers to the signal ratio;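 further: reporter cells co-stimulated with 50 nM rosiglitazone agonist during compound treatment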)
# Method in brief: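 Fluorescence at 460 and 530 nm (405 nm excitation) reported beta-lactamase cleavage of CCF4 after 2 h room-temperature loading. HEK293 reporter cells in 1% charcoal/dextran-treated FBS had received compound and rosiglitazone for 16 h.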
# [18] = biological target: Glucocorticoid receptor (Homo sapiens) (UniProt P04150); assay: qHTS assay for small molecule agonists of glucocorticoid receptor signaling (AID 588532; active means well fitted curve in the direction sought with a large enough effect in the signal ratio, with a control signal flat; inconclusive means small, poorly fitted or top-dose-only effect, or a change in a side signal; inactive means no such curve, though single readings can be large or run the other way; the % refers to the signal ratio); details: HeLa MMTV-bla, beta-lactamase ratio, agonist, 18 h; stronger effect = higher value; percent of dexamethasone control, DMSO zero
# Method in brief: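 MMTV-bla HeLa beta-lactamase reporter cells in 1% charcoal/dextran FBS medium, compounds up to 92 uM for 18 h at 37 C, CCF4 readout; normalized to 0.1 uM dexamethasone (100%), EC50 and efficacy from Hill fits.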
# [19] = biological target: Androgen receptor (Homo sapiens) (UniProt P10275); assay: qHTS assay for small molecule agonists of androgen receptor signaling (AID 588515; active means well fitted curve in the direction sought with a large enough effect in the signal ratio, with a control signal flat; inconclusive means small, poorly fitted or top-dose-only effect, or effect the other way, or a change in a side signal; inactive means no such curve, though single readings can be large or run the other way; the % refers to the signal ratio); details: AR-UAS-bla HEK293, beta-lactamase ratio, agonist 16 h; stronger effect = higher value
# Method in brief: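 Stimulation of an AR-responsive β-lactamase reporter in GripTite HEK293 cells was measured after 16 h compound exposure at 37 °C, via CCF4 fluorescence after 2 h RT. EC50 from Hill fits, normalized to R1881 at 30 nM.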
smiles,measurement,setting,value
NC(N)=NCc1cccc(I)c1,outcome,[1],inactive
same,outcome,[2],inactive
same,outcome,[3],inactive
same,outcome,[4],inactive
same,outcome,[5],inactive
same,outcome,[6],inactive
same,Potency,[7],inactive
same,outcome,[8],inactive
same,outcome,[9],inactive
COc1cc(O)c(C(=O)c2ccccc2)cc1S(=O)(=O)O,Potency,[7],inactive
C#C[C@]1(O)CC[C@H]2[C@@H]3CCc4cc(OC)ccc4[C@H]3CC[C@@]21C,Potency,[7],inactive
Clc1cccc(C(c2ccc3nc[nH]c3c2)n2ccnc2)c1 (centres undefined),Potency,[7],inactive
CC(=O)Nc1ccc(S(=O)(=O)Nc2ccc([N+](=O)[O-])cc2)cc1,Potency,[7],inactive
Cc1c(-c2ccccc2)oc2c(C(=O)OCCN3CCCCC3)cccc2c1=O,Potency,[7],inactive
CCCCCCCC/C=C\CCCCCCCCN,Potency,[7],inactive
same,Potency,[10],inactive
same,max response,[11],-29.2%
same,outcome,[12],inactive
CN1CCC[C@@H]1CCO[C@](C)(c1ccccc1)c1ccc(Cl)cc1,Potency,[7],inactive
same,outcome,[13],inactive
CO[C@]12C[C@@H](COC(=O)c3cncc(Br)c3)CN(C)[C@@H]1Cc1cn(C)c3cccc2c13,Potency,[7],inactive
same,outcome,[13],inactive
O=C(O)c1ccc(S(=O)(=O)N(Cl)Cl)cc1,Potency,[7],inactive
same,Potency,[10],inactive
same,outcome,[14],inactive
same,outcome,[15],inactive
same,outcome,[16],inactive
same,Potency,[17],inactive
O=c1[nH]c(=O)n([C@H]2C[C@H](O)[C@@H](CO)O2)cc1F,Potency,[7],inactive
same,outcome,[13],inactive
COc1ccc(C(Cl)=C(c2ccc(OC)cc2)c2ccc(OC)cc2)cc1,Potency,[10],1.58 µM [inconclusive] (active)
same,activation,[18],2.85% (inactive)
same,outcome,[15],inactive
same,max response,[11],23%
same,outcome,[12],inactive
CN(C)CCC[C@@]1(c2ccc(F)cc2)OCc2cc(C#N)ccc21,Potency,[7],inactive
same,outcome,[13],inactive
O=C(O)C(Cc1cc(I)c(O)c(I)c1)c1ccccc1 (centres undefined),Potency,[7],inactive
CNCCCCOc1ccccc1Cc1ccccc1,outcome,[13],inactive
CCOc1ccccc1C(N)=O,Potency,[7],inactive
same,Potency,[10],inactive
same,activation,[19],-4.07% (inactive)
same,outcome,[14],inactive
same,activation,[18],-1.86% (inactive)
same,outcome,[15],inactive
same,max response,[11],-16.5%
same,outcome,[12],inactive
same,outcome,[16],inactive
same,Potency,[17],inactive
C/C=C/c1ccc(O)c(OC)c1,Potency,[7],inactive
same,Potency,[10],inactive
same,max response,[11],10.7% and 20%
same,outcome,[12],inactive
same,outcome,[16],inactive
same,Potency,[17],inactive
C[N+]12CCC(CC1)C(OC(=O)C(O)(c1ccccc1)c1ccccc1)C2 (centres undefined),Potency,[7],inactive
C#C[C@]1(O)CC[C@H]2[C@@H]3CCC4=Cc5oncc5C[C@]4(C)[C@H]3CC[C@@]21C,Potency,[7],inactive
same,activation,[18],-5.91% (inactive)
same,outcome,[16],inactive
